# Screening results: PubChem, National Center for Advancing Translational Sciences (NCATS)
# A selection: hits, their analogues and other compounds. The true share with any hit is near 19%.
# HT1080 IDH1KD tx: kills HT-1080 cells with IDH1 knockdown. HT-1080 IDH1 knockdown viability, ATP luminescence, 48 h. Potency, µM (highest dose often 46.1 µM), for the others: top-dose activity, negative = toxicity, actives largely listed as cytotoxic. hit rate 2% among 360,000;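 further: potency means the concentration at half of the fitted maximal effect; 0% = DMSO wells and -100% = cell-free medium wells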
#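 Luminescent ATP read-out (CellTiter-Glo, 10 min at room temperature) after 48 h compound exposure at 37 °C gave viability of IDH1-knockdown HT-1080 cells. Activity was normalised to DMSO and cell-free wells, then fitted as concentration-response curves.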
# TDP1 cell CPT: DT40-hTDP1 cell growth loss with CPT. chicken DT40 Tdp1-/-;hTDP1 cells + 20 nM CPT, ATP luminescence, 48 h. Potency, µM (titrated, usually from 46.2 µM), for the others: top-dose activity change, negative = growth inhibition, most hits filed as inhibitors. hit rate 12% among 420,000; further: potency means the concentration at half of the fitted maximal effect; nearly all actives have a fitted effect of over 55% in size
#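 Chicken DT40 Tdp1-/- cells complemented with human TDP1, 400 cells/well, exposed to compounds plus 20 nM camptothecin for at least 48 h at 37 C; viability read as ATP content by CellTiter-Glo luminescence.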
# IL-1B inflam inh: blocks inflammasome-driven IL-1 beta release; activity change, % at 57.5 µM; AID 743279; hit rate 4.7% among 360,000; THP-1 LPS/ATP IL-1B secretion, AlphaLISA, 16 h; hits give low values; in the data active means activity change below about -50%; inconclusive means mostly about -30% to -49%
#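 THP-1 cells pretreated 1 hr with compounds (up to 57.5 uM final), then stimulated with LPS (250 ng/mL final) plus ATP (1.25 mM final); secreted IL-1B measured by AlphaLISA after 16 hr, decreased signal indicating inhibition.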
# TDP1 cell noCPT: qHTS for Inhibitors of human tyrosyl-DNA phosphodiesterase 1 (TDP1): qHTS in cells in absence of CPT; DT40 Tdp1-/- hTDP1 cells, no CPT, ATP luminescence, 48 h; Potency, µM (series often up to 46.2 µM), inactives show at the top dose activity change, negative = growth inhibition, most hits filed as inhibitors; hit rate 15% among 420,000; further: potency means the concentration at half of the fitted maximal effect; nearly all actives have a fitted effect of over 55% in size
#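 A cellular qHTS used chicken DT40 cells lacking endogenous Tdp1 but carrying stably transfected human TDP1. Compounds were applied without camptothecin, and cell growth kinetics were judged by ATP-dependent luminescence after ≥48 hr.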
# HT1080NT lethal: kills 2HG-producing HT-1080-NT fibrosarcoma cells; HT-1080-NT fibrosarcoma viability, CellTiter-Glo ATP luminescence, 48 h; Potency, µM (series often up to 46.1 µM), inactives show top-dose activity, negative = less viability, usual class: cytotoxic; hit rate 1.6% among 360,000;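 further: NT is the 2HG producing partner of a matched IDH1 knockdown line; potency means the concentration at half of the fitted maximal effect; 0% = DMSO-treated cells and -100% = media-only wells without cells; nearly all actives have a fitted effect of over 55% in size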
#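 Viability by CellTiter-Glo luminescence after 48 h compound exposure at 37C of HT-1080-NT cells (750/well, RPMI, 5% FBS). % activity scaled between DMSO wells and medium-only wells, then curve-fitted and categorized by curve class.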
# The depositor's hits bear a star; ? = inconclusive; . = no result shown; [ ] = dose if it differs, or a comment. Unless noted, the call rests on the fitted dose curve; in most records, active means well fitted curve in the direction sought with a large enough effect; inconclusive means small, poorly fitted or top-dose-only effect, or another doubt; inactive means no such curve, though single readings can be large; an effect the other way counts as inactive or inconclusive. Unless noted, on the % scale 0 is the no-effect control and ±100 the full control effect.
SMILES,HT1080 IDH1KD tx,TDP1 cell CPT,IL-1B inflam inh,TDP1 cell noCPT,HT1080NT lethal
O=c1c(S(=O)(=O)c2cccc(Cl)c2)cn(Cc2ccccc2)c2cc(N3CCOCC3)c(F)cc12,.,?,.,-25.9%,.
O=C(NC1CCN(Cc2ccccc2)C1)c1cnn(-c2ncc3c(n2)-c2ccccc2CC3)c1C1CC1 (stereo not given),.,6.5%[9.04 µM],.,-17.4%,.
Cc1nc([N+](=O)[O-])c(Sc2nc3ccc([N+](=O)[O-])cc3[nH]2)n1Cc1ccccc1,-9.5%,9.2µM*,-76.0*,8.2µM*,-13.7%
O=C(CC1CCCC1)Nc1nc2ccccc2[nH]1,6.6%,?,0.0,9.2µM*,6.4%
COC(=O)/C(=C\C(=O)c1ccccc1)Nc1cccc(C(F)(F)F)c1,-2.3%,?,0.0,-27.1%,1.9%
O=C(COC(=O)c1ccc[nH]c1=O)NC1CC1,7.1%,2.5%,11.5,5.3%,7.2%
Cc1ccc(-c2nn3c(-c4ccccc4)nnc3c3ccccc23)cc1,.,7.6%,.,-18.2%,.
COc1cc2[nH]c(=O)c(C(=O)NCc3ccccc3Cl)c(O)c2cc1OC,2.8%,14.6µM*,-10.4,18.4µM*,18.7%
COc1cccc(-c2onc3ccc(C4(C)OCCO4)cc23)c1,-3.8%,?,-87.1*,?,0.0%
C/C(CC(=O)Nc1cccc(C(F)(F)F)c1)=N/NC(=O)C(=O)NCCO,?,-7.6%,1.4,-18.0%,-24.0%
CCOC(=O)C1(Cc2cccc(Cl)c2)CCCN(C(=O)c2cc(C)[nH]n2)C1 (stereo not given),2.9%,-22.2%,7.0,-26.7%,3.1%
C/C=C1\NC(=O)[C@H](CC(N)=O)N(C)C(=O)C([C@@H](C)O)NC(=O)C(CCCc2ccc(OC)cc2)NC(=O)[C@H](C(C)C)NC(=O)/C(=C\C)NC(=O)[C@H](O)[C@@H](C[C@@H](O)CCCCCCC)NC(=O)[C@H](C)NC(=O)CN(C)C(=O)[C@H](CCC(N)=O)NC1=O (stereo not given in full),?,7.31µM*,50.0,8.2µM*,-29.4%
OC(c1ccccc1)C(O)C(c1ccccc1)N1CCCCC1 (stereo not given),4.6%,12.3%,0.4,-0.8%,10.8%
O=C(NCC1CC1)c1cccc2c(-c3ccc(F)c(F)c3)coc12,-21.0%,?,-5.4,?,-15.2%
CC1=C(C(=O)OC(C)(C)C)C(c2cccc3ccccc23)NC(=O)N1 (stereo not given),0.2%,?,38.9,?,0.1%
Cc1ccc(O)c(C2=Nc3ccccc3N=C(c3cccs3)C2)c1,-1.5%,?,-11.9,16.4µM*,-0.1%
Cc1sc(NC(=S)NC(=O)c2ccco2)c(C#N)c1C,20.8%,-2.3%,39.2,-21.8%,23.7%
O=C(NCC(c1cccs1)N1CCOCC1)c1ccccc1NS(=O)(=O)c1cc([N+](=O)[O-])ccc1Cl (stereo not given),-22.0%,-7.5%,48.6,-23.3%,-16.5%
CCC(C)[C@H]1CN=C(N)N1CCc1cccc(F)c1 (stereo not given in full),6.2%,18.4µM*,-19.9,13µM*,0.0%
O=C(CSc1cccc[n+]1[O-])CSc1cccc[n+]1[O-],0.517µM*,1.03µM*,-19.6,9.2µM*,1.03µM*
COc1ccc(F)cc1NC(=O)C1CCN(c2nc(-c3ccc(OC)c(OC)c3)no2)CC1,.,4.61µM*,.,16.4µM*,.
COc1ccc(-n2nc3cc(C)c(NC(=O)COc4cccc(C)c4)cc3n2)cc1,.,5.6%,.,-0.5%,.
c1ccc(-c2nnc3n2N=C(c2ccc4c(c2)OCO4)CS3)nc1,3.9%,5.1%,-20.8,-8.2%,12.2%
COc1cccc(CN2C(=NC(=O)C3CCCO3)SC3CS(=O)(=O)CC32)c1 (stereo not given),9.7%,8.6%,-16.5,5.3%,3.3%
Nc1ccc(C#Cc2ccc3sc4ccccc4c(=O)c3c2)cc1,?,-6.4%,16.1,-29.2%,-7.4%
Cc1ccc(OCCNC(=O)c2ccco2)cc1C,7.5%,-1.8%,-12.4,-1.4%,0.2%
C1=C(CN2CCOCC2)COc2c1cccc2OC[C@@H]1CNCCO1,.,-1.9%,.,-1.8%,.
